Results: the supplement of paper PMC10477191
± gives the standard deviation of the averaged measurements.

System: Drosophila virilis antennal basiconic sensillum AB10
Experiment: odor-evoked OSN spike response (post minus pre-stimulus); higher = stronger neuronal excitation
Conditions: odor dilution: 10^-4
Experimental: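 Single sensillum recordings from antennal basiconic sensilla of D. virilis. A 500 ms pulse of odorant (10^-4 in mineral oil or DMSO) was delivered; the response is the change in spike frequency between the 1 s pre- and post-stimulus windows (spikes/s).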

Row | SMILES | odor-evoked OSN spike response
1 | CC(=O)C(C)O (stereo not drawn) [acetoin] | 143 ± 43 spikes/s
2 | CCOC(=O)CC(C)O (stereo not drawn) [Ethyl-3-hydroxybutyrate] | 99.4 ± 35 spikes/s
3 | CC(=O)OC/C=C(\C)CCC=C(C)C [geranyl acetate] | 134 ± 24 spikes/s
